p97 ATPase inh: human p97 ATPase inhibition. P55072. recombinant p97 ATPase, Kinase-Glo ATP luminescence, 3 h. inhibition, % at 8 µM. hit rate 0.42% among 220,000; in the data active means inhibition above about 15%
Hck Nef HTS: human Hck-Nef kinase inhibition. P08631. inhibition, % at 20 µM. hit rate 0.68% among 220,000. Recombinant Hck-YEEI plus Nef, Z-Lyte FRET kinase assay;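 active means Hck-Nef kinase inhibition above about 50%, limit read from the data; inactive means inhibition below that limit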
Target sequence (P08631 whole entry, looked up): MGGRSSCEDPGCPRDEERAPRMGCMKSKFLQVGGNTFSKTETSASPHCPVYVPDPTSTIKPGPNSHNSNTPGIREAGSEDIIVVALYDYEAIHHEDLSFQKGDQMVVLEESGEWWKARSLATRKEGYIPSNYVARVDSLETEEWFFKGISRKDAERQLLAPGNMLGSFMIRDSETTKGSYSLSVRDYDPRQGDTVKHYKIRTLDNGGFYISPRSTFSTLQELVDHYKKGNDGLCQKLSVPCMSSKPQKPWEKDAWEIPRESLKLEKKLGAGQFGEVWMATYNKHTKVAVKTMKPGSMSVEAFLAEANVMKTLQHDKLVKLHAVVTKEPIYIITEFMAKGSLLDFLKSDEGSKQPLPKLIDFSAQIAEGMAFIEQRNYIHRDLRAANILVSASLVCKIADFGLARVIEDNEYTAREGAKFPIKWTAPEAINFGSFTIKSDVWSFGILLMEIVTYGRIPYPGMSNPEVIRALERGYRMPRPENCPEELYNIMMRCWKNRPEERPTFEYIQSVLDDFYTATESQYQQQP
Arbovirus inh: blocks arbovirus infection; arbovirus infection cell-based antiviral screen; inhibition, % at 10 µM; hit rate 0.37% among 200,000; in the data active means inhibition above about 30%
PGE2 EP2 inh: blocks the human prostaglandin E2 receptor EP2 | P43116 | inhibition, % at 25 µM | C6 glioma cells expressing human EP2, cAMP TR-FRET; cells stimulated with saturating PGE2 | AID 1422 | hit rate 0.52% among 260,000;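 active means percent inhibition above 40 after rounding to a whole number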;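 further: rat C6 glioma host cells with rolipram phosphodiesterase inhibitor present; the protocol text gives 20 µM as final concentration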
EP2 modulator: modulators of human EP2 prostaglandin E2 receptor. EP2-expressing cells, cAMP HTRF FRET, PGE2 co-stimulation. induction, % at 25 µM. hit rate 0.83% among 260,000. AID 940;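 active means compounds whose cAMP rise, as percent of the full-agonist control response, exceeds 60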;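 further: rat C6 glioma line stably carrying human EP2 under a CMV promoter; the protocol text gives 20 µM as final concentration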
EP2 cAMP induct: EP2 receptor cAMP induction, counter-screens negative; shares compounds with EP2 modulator; calls only at 20 µM (by protocol); C6 glioma EP2 cells, cAMP HTRF induction; plus low (about EC15) PGE2 agonist; hit rate 47% among 1,300; AID 1080;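 active means cAMP induction above 50% in the main assay while under 30% in all four parallel counter assays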;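 further: rat C6 glioma cells stably expressing human EP2 receptor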
Of the large screens only hits and unclear results are named; the others gave an inactive call (follow-up assays come after a bar, where shown); ! = not active in a repeat. Most compounds without a hit are left out; they make up all but 2.4% or so of the library.

COc1ccc(/C=C/C(=O)Nc2ccccc2C(=O)N2CCCC2)cc1	none
CC(CC(=O)O)(CC(=O)O)C(=O)O	none (no result: p97 ATPase inh, Hck Nef HTS, Arbovirus inh) | EP2 cAMP induct inactive
CC(=O)N1CCN(c2nc(C(C)(C)C)nc3c2nnn3Cc2ccccc2)CC1	none (no result: p97 ATPase inh, Hck Nef HTS, Arbovirus inh)
Cc1ccc(-n2c(Cc3cccc4ccccc34)n[nH]c2=S)c(C)c1	EP2 modulator 61 | EP2 cAMP induct active
Cc1c(OCc2ccccc2)c(=O)ccn1Cc1ccc(Cl)cc1	EP2 modulator 67.1 | EP2 cAMP induct inactive
Cc1nnc(SCC(=O)Nc2ccc(F)cc2)n1C1CCCCC1	none (no result: p97 ATPase inh, Hck Nef HTS, Arbovirus inh)
CCOc1ccc(NC(=O)CSc2nc3sc(C)c(C)c3c(=O)[nH]2)cc1	none (no result: p97 ATPase inh, Hck Nef HTS, Arbovirus inh)
Cc1cc(C(=O)CSc2nc3ccccc3c(=O)n2C)c(C)n1Cc1ccc2c(c1)OCO2	EP2 modulator 74 | EP2 cAMP induct inactive
CCOC(=O)n1c(=O)n(Cc2ccc(Cl)c(Cl)c2)c2ccccc21	EP2 modulator 77 | EP2 cAMP induct active
Cc1ccccc1C(=O)Nc1ccccc1N1CCCCC1	none | EP2 cAMP induct active
COc1ccc2[nH]c(=O)c(CN(CCO)C(=O)Nc3ccccc3Cl)cc2c1	none (no result: p97 ATPase inh, Hck Nef HTS, Arbovirus inh)
CC(=O)Nc1ccc(S(=O)(=O)N2CCCC(c3[nH]ncc3-c3ccncc3)C2)cc1 (stereo unspecified)	none (no result: p97 ATPase inh, Hck Nef HTS, Arbovirus inh, PGE2 EP2 inh)
COc1nc2ccc(NC(C)=O)cc2s1	none (no result: p97 ATPase inh, Hck Nef HTS, Arbovirus inh)
CC(C)Sc1cc(N2CCOCC2)nc(-c2ccc(Cl)cc2)n1	EP2 modulator 82.2 | EP2 cAMP induct inactive
COc1ccc(Cl)cc1-n1c(C)ccc1C	EP2 modulator 69 | EP2 cAMP induct inactive
CCOc1cccc(CNc2ccc(O)cc2)c1OCc1ccccc1Cl	EP2 modulator 84 | EP2 cAMP induct active
CCCSc1nc(N2CCCC2)c2c(c1C#N)CC(C)(C)OC2	EP2 modulator 66.2 | EP2 cAMP induct active
Cc1nn2c(N3CCN(C(=O)c4ccco4)CC3)cc(C(C)(C)C)nc2c1-c1ccccc1	EP2 modulator 78.2 | EP2 cAMP induct active
Brc1ccccc1C1CC(c2ccccc2)=Nc2ccccc2N1 (stereo unspecified)	none
CC(=O)N(c1cccc(Br)c1)C1C=CS(=O)(=O)C1 (stereo unspecified)	EP2 modulator 69 | EP2 cAMP induct inactive
CC(=C\c1ccccc1)/C=C1/SC(=S)N(C(C(=O)O)C(C)C)C1=O (stereo unspecified)	none | EP2 cAMP induct active
Cc1[nH]c2c(C(=O)NC(C)c3nc(-c4cccnc4)no3)cccc2c1C (stereo unspecified)	none (no result: p97 ATPase inh, Hck Nef HTS, Arbovirus inh)
Cc1ccc2nc(SCC(=O)NCc3ccco3)c(C)cc2c1	EP2 modulator 69 | EP2 cAMP induct active
CC1(C)Cc2c(C#N)c(N3CCCC3)nc(-c3ccco3)c2CO1	EP2 modulator 76.2 | EP2 cAMP induct inactive
O=C(Nc1ccc2c(c1)oc1ccccc12)C1CCC1	none (no result: p97 ATPase inh, Hck Nef HTS, Arbovirus inh)
Cc1ccc2cc(CN(CCCO)S(=O)(=O)c3c(C)ccc4nsnc34)c(=O)[nH]c2c1	none (no result: p97 ATPase inh, Hck Nef HTS, Arbovirus inh)
CCC(Sc1nc(-c2ccccc2)c(C#N)c(=O)[nH]1)C(=O)Nc1cc(C)on1 (stereo unspecified)	PGE2 EP2 inh 50, EP2 modulator 76 | EP2 cAMP induct inactive
COc1cc(C)c(Cl)cc1S(=O)(=O)n1c([N+](=O)[O-])cnc1C	none (no result: p97 ATPase inh, Hck Nef HTS, Arbovirus inh)
CC(=O)O[C@H]1CC[C@]2(C)C3=CC(=O)[C@@]4(C)C(C[C@@H]5OC6(OCC(C)CC6Br)[C@@H](C)[C@@H]54)C3CC[C@H]2C1 (stereo partly specified)	none (no result: p97 ATPase inh, Hck Nef HTS, Arbovirus inh)
Fc1ccc(-c2cc(-c3ccccc3)nc(-n3cccn3)n2)cc1	none | EP2 cAMP induct active
N#Cc1sc2nc(-c3ccccc3)cc(-c3ccco3)c2c1N	none
CCc1nc(N2CCCCC2)c2oc3ccccc3c2n1	EP2 modulator 76 | EP2 cAMP induct inactive
CCN(CC)C(=O)Cn1cc(C(=O)C(=O)NCc2ccco2)c2ccccc21	EP2 modulator 67.3 | EP2 cAMP induct inactive
Nc1c(N2CCOCC2)cc(Cl)c2nonc12	none
CS(=O)(=O)N(Cc1ccccc1)c1ccccc1C(=O)Nc1ccccc1C(=O)NCc1ccco1	EP2 modulator 87.9 | EP2 cAMP induct active
COc1ccc(NC(=O)CSc2nnc3c(n2)[nH]c2c(C)ccc(C)c23)c(OC)c1	none (no result: p97 ATPase inh, Hck Nef HTS, Arbovirus inh)
O=C(CCC1CCCC1)N1CCCC(c2nc3c(nnn3Cc3ccccc3Cl)c(=O)[nH]2)C1 (stereo unspecified)	none (no result: p97 ATPase inh, Hck Nef HTS, Arbovirus inh)
CCOC(=O)c1sc2nccc(N(C)C)c2c1N=CNOCc1ccccc1	EP2 modulator 74 | EP2 cAMP induct active
CC(C)[C@@H](Cn1nc(-c2ccc(F)c(F)c2)ccc1=O)NC(=O)C1CCC1	none (no result: p97 ATPase inh, Hck Nef HTS, Arbovirus inh, PGE2 EP2 inh)
CCn1cc(C(=O)N2CCCC(c3ncncc3-c3ccncc3)C2)c(C)n1 (stereo unspecified)	none (no result: p97 ATPase inh, Hck Nef HTS, Arbovirus inh, PGE2 EP2 inh)
COc1ccc(N2C(=O)C(Cl)=C(Nc3ccc(OC)cc3OC)C2=O)cc1	none
CCOc1ccc2cc(C#N)c(SCC(=O)NC(C)CC)nc2c1 (stereo unspecified)	EP2 modulator 69 | EP2 cAMP induct inactive
COc1ccc(N(CC(=O)NC(C)C)S(=O)(=O)c2ccc(NC(C)=O)cc2)cc1	none
O=C(N/N=C/c1coc2ccccc2c1=O)c1ccccc1Br	none
Cc1cc(C)cc(N(C(=O)c2ccc(Br)o2)C2C=CS(=O)(=O)C2)c1 (stereo unspecified)	none
COc1ccc(C(=O)Nc2ccccc2N2CCCCC2)cc1[N+](=O)[O-]	none | EP2 cAMP induct active
Cc1ccc(-c2nc(P(=O)(c3ccccc3)c3ccccc3)c(N3CCOCC3)o2)cc1	EP2 modulator 65 | EP2 cAMP induct inactive
COCCNC(=O)C(c1ccc(F)cc1)N(CC1CCCO1)C(=O)CCC(=O)Nc1ccccn1 (stereo unspecified)	EP2 modulator 72.1 | EP2 cAMP induct inactive
COc1cc2c(cc1OC)-c1cc(N3CCCc4ccccc43)nc(=O)n1CC2	EP2 modulator 61 | EP2 cAMP induct inactive
COc1cc2c(cc1OC)-c1cc(Nc3ccc4c(c3)OCCO4)nc(=O)n1CC2	none | EP2 cAMP induct inactive
CN(C)c1ncc(CNC2(c3ccc(Cl)cc3)CC2)cn1	none (no result: p97 ATPase inh, Hck Nef HTS, Arbovirus inh)
CCn1nnc(-c2ccccc2NC(=O)c2cc(OC)cc(OC)c2)n1	EP2 modulator 73.9 | EP2 cAMP induct active
NC(=O)c1c(NC(=O)c2cccc(F)c2)sc2c1CCCCC2	none (no result: p97 ATPase inh, Hck Nef HTS, Arbovirus inh)
O=P(O)(O)c1ccccc1OCCOCCOc1ccccc1P(=O)(O)O	none
COC(=O)c1cc(-c2ccc3c(c2)OCO3)nc2ccccc12	EP2 modulator 68 | EP2 cAMP induct inactive
CCOc1nc(-c2ccccc2O)nc2ccccc12	EP2 modulator 81 | EP2 cAMP induct active
Cc1ccccc1CN1C2=NCCN2c2ccccc21	none
CCC(C)N(C)C(=O)c1cc2ccccc2c(-c2ccccc2Cl)n1 (stereo unspecified)	EP2 modulator 70! | EP2 cAMP induct inactive
Cc1cc(N2CCCCC2)n2nc(C)c(-c3ccccc3)c2n1	none
NC1=NC2(CCCCC2)N(c2ccc(F)cc2)C(N)=N1	none
Cc1cc2ncn(CC(=O)Nc3cccc(C)c3C)c2cc1C	none (no result: p97 ATPase inh, Hck Nef HTS, Arbovirus inh)
CCOC(=O)Cn1c(=S)[nH]c2c(oc3ccc(Cl)cc32)c1=O	EP2 modulator 98 | EP2 cAMP induct inactive
